# From PubChem BioAssay AID1041 (National Center for Advancing Translational Sciences (NCATS), 2008)
# Values without a mark were called inactive.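 Rule for the calls: active = compound lifting p16 RNA above DMSO-treated cells by a clear fold change, a shift of a few PCR cycles; inactive = the rest, including any drop in level.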
# Assay: p16 Derepression/Induction Secondary Assay for qHTS Assay for Epigenetic Modulators
# Settings: H358 cells, p16 mRNA RT-qPCR, 72 h; stronger effect = higher value
# Text: NIH Molecular Libraries Screening Centers Network [MLSCN] NIH Chemical Genomics Center [NCGC] MLSCN Grant: 1 X01 MH079860-01 Assay Provider: Elisabeth D. Martinez, University of Texas SW Medical Center NCGC Assay Overview: This secondary assay characterizes selected actives identified in the qHTS of the Locus Derepression (LDR) assay (PubChem AID 597). The LDR assay detects the derepression of a GFP reporter that is stably integrated in a region of the genome of murine c127i mammary cells that is presumably silenced. Compounds that cause derepression of the locus to express GFP are identified by enumerating GFP positive cells using a laser-scanning microplate cytometer. Selected LDR actives were assayed for the induction of p16 gene expression, a gene silenced by dense methylation of its promoter. […]
# NCGC Assay Protocol Summary Exponentially growing H358 non-small cell lung cancer cells were treated daily with fresh media containing the indicated concentrations of compounds for 72 hr. Cellular RNA was extracted, quantified, DNAse treated and reverse transcribed. The resulting cDNA was amplified in TaqMan real time quantitative PCR assays (Applied Biosystems) containing validated primers specific for p16 (Hs00233365_m1). […] Gene expression was measured by fold-induction over control DMSO-treated samples (36-37 average cycle time). […]
smiles,measurement,value
CN1CSC(=S)N(C)C1,fold change,1
